{"source": "PubChem BioAssay AID1441", "about": "(NMMLSC, 2008)", "note": "The campaign covered roughly 220,000 compounds. About 830 (0.38%) were called active. The entries come from a sample that favours actives as a whole. Values without a mark were called inactive. The rule behind the calls is not given here."}
{"biological_target": "Regulator of G-protein signaling 16 (Homo sapiens) + Guanine nucleotide-binding protein G(o) subunit alpha (Homo sapiens) (UniProt O15492+P09471)", "sequence (O15492 whole entry, looked up)": "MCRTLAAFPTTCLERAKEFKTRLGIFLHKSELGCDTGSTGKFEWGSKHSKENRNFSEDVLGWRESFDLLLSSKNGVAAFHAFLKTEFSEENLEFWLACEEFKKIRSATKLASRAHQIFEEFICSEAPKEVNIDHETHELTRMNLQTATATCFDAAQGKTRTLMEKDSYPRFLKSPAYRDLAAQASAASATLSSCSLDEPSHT", "sequence (P09471 whole entry, looked up)": "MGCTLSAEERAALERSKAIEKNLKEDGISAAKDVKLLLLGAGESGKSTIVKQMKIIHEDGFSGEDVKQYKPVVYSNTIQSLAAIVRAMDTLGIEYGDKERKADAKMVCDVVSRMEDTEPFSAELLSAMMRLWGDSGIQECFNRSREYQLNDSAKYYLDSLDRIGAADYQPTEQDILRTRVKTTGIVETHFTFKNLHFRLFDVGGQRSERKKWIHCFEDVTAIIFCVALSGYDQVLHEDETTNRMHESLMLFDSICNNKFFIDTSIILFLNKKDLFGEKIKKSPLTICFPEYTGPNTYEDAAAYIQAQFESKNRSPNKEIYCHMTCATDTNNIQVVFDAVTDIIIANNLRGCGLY", "test": "modulators of RGS16 binding to Galphao, primary screen, biochemical, human proteins, multiplexed bead flow cytometry (AID 1441);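 note: Galphao activated by GDP with aluminum fluoride before binding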", "settings": "bead-based flow cytometry RGS16-Galphao binding, fluorescence; at 10 µM; actives lie on both sides"}
{"smiles": "CCOC(=O)CSc1nc2c(c(=O)n(C)c(=O)n2C)n1Cc1ccccc1F", "binding response (% of control)": "102%"}
{"smiles": "CCc1ccc(NC(=O)CSc2nc3ccccc3c(=O)n2CCN2CCOCC2)cc1", "binding response (% of control)": "97.8%"}
{"smiles": "C=CCn1c(Cn2nnc3ccccc32)nnc1SCC(=O)N/N=C/c1cc(Br)cc(OC)c1O", "binding response (% of control)": "-35.2% (active)"}
{"smiles": "O=C(NCc1ccccc1)c1ccc(S(=O)(=O)Nc2cccc(C(F)(F)F)c2)cc1", "binding response (% of control)": "80.9%"}
{"smiles": "O=C(COc1ccc(Cl)cc1)N1CCN(c2cccc(C(F)(F)F)c2)CC1", "binding response (% of control)": "107%"}
{"smiles": "O=C(CSc1nnc(-c2cccs2)n1Cc1ccccc1)N1CCc2ccccc2C1", "binding response (% of control)": "101%"}
{"smiles": "FC(F)Oc1ccccc1C1CC(c2ccc(Br)s2)Nc2ncnn21", "note": "(centres undefined)", "binding response (% of control)": "215% [activator] (active)"}
{"smiles": "COc1ccccc1-n1c(=S)[nH]c2c(sc(=S)n2-c2ccc(C)cc2C)c1=O", "binding response (% of control)": "94.4%"}
{"smiles": "CN(c1ccccc1)c1ccc(/C=c2\\s/c(=C(/C#N)C(=O)C(C)(C)C)n(Cc3ccco3)c2=O)cc1", "binding response (% of control)": "551% [activator] (active)"}
{"smiles": "Cc1ccc(N2C(=O)C(Cc3ccccc3)NC2=S)cc1", "note": "(centres undefined)", "binding response (% of control)": "102%"}
{"smiles": "O=C(CN1CCCCC1)N1c2ccccc2Sc2ccc(C(F)(F)F)cc21", "binding response (% of control)": "-6.83% (active)"}
{"smiles": "Cc1ccc(C)c(OCC(=O)N2CCN(C(=O)c3ccco3)CC2)c1", "binding response (% of control)": "24.4% (active)"}
{"smiles": "CCC(C)NC(=O)C1c2ccccc2Oc2ccccc21", "note": "(centres undefined)", "binding response (% of control)": "103%"}
{"smiles": "Cc1cs/c(=N\\N=C\\c2ccc(O)cc2)n1Cc1ccco1", "binding response (% of control)": "104%"}
{"smiles": "CCN(CC)S(=O)(=O)c1cccc(-c2n[nH]c(=S)n2/N=C/c2ccc(C(=O)OC)cc2)c1", "binding response (% of control)": "334% [activator] (active)"}
{"smiles": "COc1ccccc1N(C)S(=O)(=O)c1ccc(C(=O)NC2CCCCCC2)cc1", "binding response (% of control)": "102%"}
{"smiles": "COc1ccc(/C(O)=C2\\C(=O)C(=O)N(Cc3ccco3)C2c2ccc(OC)cc2OC)cc1", "note": "(centres undefined)", "binding response (% of control)": "97.2%"}
{"smiles": "CC(=O)c1ccc(NC(=S)NC(=O)CC(C)C)cc1", "binding response (% of control)": "21.8% (active)"}
{"smiles": "O=C(NCc1ccc(F)cc1)C1CCC(CNc2c(N3CCOCC3)c(=O)c2=O)CC1", "note": "(centres undefined)", "binding response (% of control)": "3.97% (active)"}
{"smiles": "C/C=C/c1ccc(OCCCCN2CCC(C)CC2)c(OC)c1", "binding response (% of control)": "95%"}
{"smiles": "Cc1ccc(S(=O)(=O)c2c(N)n(C)c3nc4ccccc4nc23)cc1", "binding response (% of control)": "101%"}
{"smiles": "O=S(=O)(c1ccccc1)N1CN(Cc2ccc(F)cc2)c2nc3ccccc3nc21", "binding response (% of control)": "100%"}
{"smiles": "COc1cc(OC)c(C(=O)N2CCCC2)cc1OC", "binding response (% of control)": "100%"}
{"smiles": "COC(C[C@H](O)CC(=O)COCc1ccccc1)OC", "binding response (% of control)": "110%"}
{"smiles": "CCCc1cc(=S)n2c([nH]c3ccccc32)c1C#N", "binding response (% of control)": "97.3%"}
{"smiles": "CN1C=CC=C/C1=C1\\SC(=S)N(Cc2ccccc2)C1=O", "binding response (% of control)": "100%"}
{"smiles": "Cc1nn(-c2ccccc2)c(=O)c2noc(C)c12", "binding response (% of control)": "102%"}
{"smiles": "COc1ccccc1-n1cn[nH]c1=S", "binding response (% of control)": "102%"}
{"smiles": "COc1ccc(OC)c(/C=N/NC(=O)CSc2nnc(C)n2-c2ccccc2)c1", "binding response (% of control)": "97.7%"}
{"smiles": "Cc1cccc(C)c1NC(=O)CNC(=O)Cc1ccc(Br)cc1", "binding response (% of control)": "98.2%"}
{"smiles": "COc1cccc(C2Nc3cccc4cccc(c34)N2)c1", "binding response (% of control)": "106%"}
{"smiles": "CC(=O)Nc1ccc(OCCC[n+]2cccc(C(=O)[O-])c2)cc1", "binding response (% of control)": "97.8%"}
{"smiles": "CN1CCN(c2ccc(CNS(=O)(=O)c3cccc(F)c3)cc2)CC1", "binding response (% of control)": "104%"}
{"smiles": "CC(=O)Nc1cccc(-c2nc3ccccc3s2)c1C", "binding response (% of control)": "108%"}
{"smiles": "CC(C)(CNC(=O)c1ccc(Cl)c(S(=O)(=O)N2CCc3ccccc3C2)c1)N1CCOCC1", "binding response (% of control)": "96.9%"}
{"smiles": "COc1ccc(C2CC(c3ccccc3)Nc3ncnn32)cc1", "note": "(centres undefined)", "binding response (% of control)": "103%"}
{"smiles": "COc1ccc(Br)cc1/C=N/Nc1ccc(Cl)c(C(=O)O)c1", "binding response (% of control)": "103%"}
{"smiles": "COc1cc(C2/C(=C(\\O)c3ccc4c(c3)CC(C)O4)C(=O)C(=O)N2Cc2ccco2)ccc1O", "note": "(centres undefined)", "binding response (% of control)": "-10.7% (active)"}
{"smiles": "COC(=O)[C@H]1Cc2cnoc2C[C@]1(C)C(=O)O", "binding response (% of control)": "104%"}
{"smiles": "CN1CCN(S(=O)(=O)c2ccc(N3CCN(S(=O)(=O)c4cccs4)CC3)nc2)CC1", "binding response (% of control)": "98.8%"}
{"smiles": "CCOc1c(Nc2cccc(Cl)c2)c(=O)c1=O", "binding response (% of control)": "119%"}
{"smiles": "COc1cc(/C=C/C(=O)N2c3ccccc3Sc3ccc(C(F)(F)F)cc32)cc(OC)c1OC", "binding response (% of control)": "97%"}
{"smiles": "NCCCCCC(=O)N/N=C/c1ccc2nccnc2c1", "binding response (% of control)": "105%"}
{"smiles": "CCCC(=O)n1nc(-c2ccccc2)nc1N", "binding response (% of control)": "14.9% (active)"}
{"smiles": "O=C(Nc1ccc(Cl)cc1)/C(=C1\\CCCN1)[N+](=O)[O-]", "binding response (% of control)": "97.8%"}
{"smiles": "O=C(Cn1cnc2cc([N+](=O)[O-])ccc2c1=O)NC(=O)NCc1ccccc1", "binding response (% of control)": "112%"}
{"smiles": "CC(C)CC(=O)Nc1cc(C(F)(F)F)ccc1N1CCOCC1", "binding response (% of control)": "101%"}
{"smiles": "COc1ccc(Cl)cc1C(=O)NNC(=O)c1nc2nc(C)cc(C)n2n1", "binding response (% of control)": "95.3%"}
{"smiles": "Cc1cc(C)cc(N(CC(=O)Nc2c(C)n(C)n(-c3ccccc3)c2=O)S(C)(=O)=O)c1", "binding response (% of control)": "-28.4% (active)"}
{"smiles": "CCOc1cc(CNCc2ccccn2)ccc1OCC(=O)NC(C)(C)C", "binding response (% of control)": "103%"}
{"smiles": "Cc1ccc(OCCCn2c(=O)oc3ccccc32)cc1", "binding response (% of control)": "106%"}
{"smiles": "CC(C)=C1SC(N2CCN(c3ccc(C)c(Cl)c3)CC2)=NC1=O", "binding response (% of control)": "99.9%"}
{"smiles": "COc1ccc(S(=O)(=O)N(C)C)cc1NC(=O)CSc1ncccn1", "binding response (% of control)": "101%"}
{"smiles": "CCOC(=O)N1CCN(C(=O)COc2ccc(Cl)cc2C)CC1", "binding response (% of control)": "97.8%"}
{"smiles": "O=C(Nc1cccnc1Oc1ncnc2cc(Cl)ccc12)c1ccc(F)cc1", "binding response (% of control)": "102%"}
{"smiles": "NC(=O)CSc1c[nH]c2ccccc12", "binding response (% of control)": "19.6% (active)"}
{"smiles": "O=C(NNC(=S)NC1CCCCC1)c1ccccc1Cl", "binding response (% of control)": "99.1%"}
{"smiles": "COc1ccc(CN(Cc2ccc(OC)cc2)C(=O)c2cccs2)cc1", "binding response (% of control)": "99%"}
{"smiles": "CCS(=O)(=O)c1cc([N+](=O)[O-])c(Sc2ccccc2N)s1", "binding response (% of control)": "91.4%"}
